Compound activity: PubChem BioAssay, National Center for Advancing Translational Sciences (NCATS)
Rows were chosen to be rich in hits. Some 13% of all compounds tested hit in one or more screens of this group.
HCV inh – HCV inhibition; Huh7.5.1 HCVcc-Cre infection, luciferase reporter, 44 h; Potency, µM (titrated, usually from 41.8 µM), for the others: top-dose activity change, negative = inhibition, most hits filed as inhibitors; hit rate 3.4% among 340,000; AID 651820; also: potency is read from the fitted curve at half-maximal effect
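After 44 h co-culture of compound, cells and HCVcc-Cre (~0.5 moi), substrate is added for 15 min at room temperature and luciferase measured over 15 sec. Cells were seeded at 1,000/well and pre-cultured 4 h.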
HCMV inh – blocks human cytomegalovirus replication; activity change, negative = inhibition, % at 57.5 µM; hit rate 4.5% among 410,000; HFF cells, HCMV-luciferase reporter, 72 h; hits give low values; in the data active = activity change below about -60%; inconclusive = no clear call, values can overlap the other calls; inactive = above about -39%
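Two compound doses tested in HFFs infected with HCMV-luciferase, MOI 1 PFU/cell, 72 h at 37C. Lysate luminescence read with OneGlo; data normalized against buffer-only and 10uM Salinomycin inhibitor controls.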
Pf growth 96h – P. falciparum growth inhibition at 96 hours | P. falciparum luciferase reporter growth, 96 h | hit rate 6.9% among 320,000 | AID 504834 | Potency, µM (highest dose often 28.7 µM), inactives show at the top dose activity change, negative = inhibition, hits mostly inhibitors; also: potency is read from the fitted curve at half-maximal effect
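96 h incubation, 37 C, 5% CO2, of luciferase-reporter P. falciparum-infected RBCs (2% hematocrit, 0.05% parasitemia final) with test compounds; endpoint luminescence.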
Pf growth 48h – P. falciparum growth inhibition at 48 hours (one generation) | P. falciparum luciferase growth in erythrocytes, 48 h | Potency, µM (highest dose often 28.7 µM), for inactives: top-dose activity change, negative = inhibition, usual class: inhibitors | hit rate 5.9% among 310,000; also: potency is read from the fitted curve at half-maximal effect
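Luminescence readout; reporter = integrated firefly luciferase in P. falciparum. RBC culture at 2% hematocrit, 0.1% parasitemia final, 37 C/5% CO2; decreased signal taken as growth inhibition.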
An asterisk follows results filed as active; ? = inconclusive; / = no result given; [ ] = another dose, or the depositor's remark. Unless noted, calls follow the shape of the dose curve; as a rule, active = well fitted inhibition curve with a large enough effect; inconclusive = small, poorly fitted or top-dose-only effect, or another doubt; inactive = no such curve, though single readings can be large or run the other way. % is scaled to controls: 0 for no effect and ±100 for the full control effect.

SMILES	HCV inh	HCMV inh	Pf growth 96h	Pf growth 48h
CC(Oc1ccc(Cl)cc1)C(=O)Nc1ccc(S(=O)(=O)N2CCOCC2)cc1 (stereo unspecified)	-3%	35	8%	13µM*
Cc1cn([C@@H](CCCCNC(=O)OC(C)(C)C)C(=O)NCCCCCCCCCCC(=O)N2CCN(C(=O)OC(C)(C)C)CC2)nn1	?	/	5.2µM*	2.6µM*
Cc1noc(C)c1CSCC(=O)Nc1ccc(OC(F)F)c(Cl)c1	-20%	?	57%	-7%
CCN(CC)c1ccc(NC(=O)Cn2cc3c(n2)CCCC3)c(C)c1	/	-29	/	/
Cc1ccc(CSC2=NC(C)(C)Nc3ccccc32)c(C)c1	/	-9	/	/
COc1ccccc1Cn1c(=S)[nH]c2cc(C(=O)NCc3cccnc3)ccc2c1=O	?	-24	8.3µM*	?
COc1cc2c(cc1NC(=O)C(C)OC(=O)c1ccc(S(=O)(=O)Nc3ccccc3Cl)cc1)oc1ccccc12 (stereo unspecified)	?	77	5.2µM*	?
COc1cccc(C(=O)C2CCCN(C(=O)c3cccc(C#CC(C)(C)O)c3)C2)c1 (stereo unspecified)	-17%	-34	12µM*	?
Cc1ccc2[nH]c(=O)c(C(c3nnnn3C(C)(C)C)N3CCN(C(=O)c4ccco4)CC3)cc2c1 (stereo unspecified)	?	16	?	9.3µM*
CCSc1ncc(Cl)c(C(=O)N(Cc2ccccc2)Cc2ccco2)n1	/	-100*	/	/
Cc1cccc2c1-c1sc(C(=O)NCCc3ccc(Cl)cc3)cc1CO2	/	-87*	/	/
COc1ccc(C(Nc2ccccn2)c2c(NC(=O)c3ccco3)sc(C)c2C)cc1OC (stereo unspecified)	-13%	?	5.2µM*	?
CCOC(=O)[C@]12CCCC=C1N(CCc1ccc(OC)c(OC)c1)C(=O)[C@H](CC(=O)N1CCSCC1)C2	/	-37	/	/
COc1ccc(NC(=O)c2cc(S(=O)(=O)N3CCCC(C)C3)cn2C)c(OC)c1 (stereo unspecified)	/	5	/	/
CC(C)c1cnc2c(c1SCc1ccc([N+](=O)[O-])cc1)c(=O)n(C)c(=O)n2C	/	-35	/	/
CC(C)c1ccc(Nc2cc(C(=O)NCCCN(C)Cc3ccccc3)c3ccccc3n2)cc1	/	9	/	/
CCc1nnc(NC(=O)c2cc(=O)c3cc(C)ccc3o2)s1	/	25	/	/
CC(=O)Oc1ccccc1N(C(C)=O)S(=O)(=O)c1ccc(C)cc1	9%	?	?	11%
COc1ccc(CCn2c(C(C)C)nc3oc4ccccc4c(=O)c3c2=O)cc1	-27%	?	6.6µM*	8.3µM*
CCN1CCN(Cc2nc3c(c(=O)n(C)c(=O)n3C)n2CCc2ccccc2)CC1	8%	8	12µM*	4%
CCCCn1c(/C=N/Nc2nc3ccccc3[nH]2)nc2ccccc21	?	-37	?	1.9µM*
COc1ccccc1COCC(O)CN(Cc1ccco1)Cc1ccccc1O (stereo unspecified)	-12%	-25	5.2µM*	8.3µM*
O=C(O)CCC(=O)NNC(=O)COc1ccc(Cl)cc1Cl	-22%	-79*	37%	17%
O=C1C2C3CC4C5C3C1C5C1(SCCS1)C42 (stereo unspecified)	/	-87*	/	/
O=C(N/N=C/c1ccccc1O)c1ccncc1	?	12	12µM*	9.3µM*
SMILES	HCV inh	HCMV inh	Pf growth 96h	Pf growth 48h
CCOc1ccccc1CNC(=O)C1CCN(S(=O)(=O)c2c(C)noc2/C=C/c2ccccc2F)CC1	/	23	/	/
COc1ccc(C(=O)c2c(C)c3ccccc3n2CC(O)CNC(C)C)cc1 (stereo unspecified)	?	-24	?	12µM*
CCOc1ccc(C(=O)NCc2nc3cccnc3n2Cc2cccc(OC)c2)cc1	/	-3	/	/
COC(=O)CC(=O)O[C@H]1C=C[C@@H](NC(=O)OC(C)(C)C)C1	32µM*	-16	/	/
Cc1cccc(NS(=O)(=O)c2ccc3c(c2)OCC(C(=O)N2CCCC2)O3)c1C (stereo unspecified)	/	-9	/	/
O=C(CN1C(=O)c2cccc3cccc1c23)Nc1ccccc1C(=O)NCc1ccco1	-26%	-61*	/	/
COc1cc(O)c(C(CCN2CCOCC2)c2ccc(N(C)C)cc2)c(OC)c1 (stereo unspecified)	-9%[8.37 µM]	1	7.4µM*	4.7µM*
Cn1c(=O)n(C)c2cc(N3CCOCC3)c(NC(=O)c3ccc(Cl)cc3)cc21	/	-4	/	/
